Results as given in the supplement of paper PMC11417369.
Whole data set: some 25,000 sequences, median “ln(normalized median fluorescence intensity)” near 9.3, cut for the highest 2% near 10. What follows is part of a selection rich in the highest values, with near analogues and random picks from the rest.

Test system: PF3D7_0420300 AP2 domain 1 (GST-tagged)
Assay: gcPBM binding intensity (ln(normalized median fluorescence intensity)); higher = stronger DNA binding
Outline: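 Each value is the highest Masliner-normalised natural-log median intensity across replicate spots of either orientation of a probe. The probes were primer-extended double-stranded 36-bp intergenic genomic sequences on an Agilent 4 × 180k array, alongside negative controls, exposed for 1 h to GST-tagged P. falciparum DNA-binding domains expressed in E. coli. Bound protein was picked up with Alexa488 anti-GST antibody and scanned at 488 nm.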

Sequence	gcPBM binding intensity (ln)
ATAAATGACAGACACACACACAAAAAAAAAAAACAA [CACACA_site2626]	10.2
AAAAAAAAAAAACACACACACAATAGTATATAAATC [CACACA_site956]	10.3
AAAAAAAACATACATACACACACATAAATATATATA [CACACA_site8864]	10.3
CACAGACACGGACACACACACACACCCACATATATA [CACACA_site4355]	10.3
TGTAAATATATATATACACACACACCGAAGCAATAG [CACACA_site8960]	10.1
AATATAAGAAAAATAACACACACATAAACATATATA [CACACA_site8899]	10.1
GCTAGTTTTTTTTGGCGTACAGTACCGGTTTACTTT [XGTACX_site2606]	9.42
ATGTATATGCAAACATGTACATATATAAACATATAT [XGTACX_site4159]	9.16
AATATAAAAATATAAAAACACACGTAAAAAAATTTA [CACACA_site3399]	9.73
AAAAAAAAAAAACACACACACACATACCCATACATA [CACACA_site5575]	10.1
GATTAAAATCAAAGGTGTACGCACAAATAAGTCCCA [XGTACX_site4360]	9.3
CATATACACGAACACACACACATATAAATAAATATA [CACACA_site6379]	10.1
TGAAAAGATAAAAAAAGTACACACACACATATATAT [XGTACX_site6504]	10.2
CTTGTCATTGGGCACACACACATGTATAGGTTATTA [CACACA_site3058]	9.7
TGTAATAAATAGTACACACACACATATATATATATT [CACACA_site1388]	9.94
CACGCACGCAGACACACACACACACGCACATATATA [CACACA_site6303]	10.3
TTTATACTTGTAAATGCACACATAAGATGCGACTAA [CACACA_site8662]	9.18
AAAAAAAAAAAAAACACACATACATACATACATATA [CACACA_site4121]	9.74
AAAAAAAACAGACACACACACAAATACATACACAAA [CACACA_site705]	10
ATTATAACACCTCCCCCCCTTTTTTTATGAAGACCA [CACACA_negctrl_site1043]	10.4
ATCAACAAAACATACACACACATATAGATTTATATA [CACACA_site7415]	10
ACCTACATAACATACACACGCATATATATAATTTTA [CACACA_site2847]	9.64
ATATATATAAAACACACACACACATGTTTTAAAACT [CACACA_site78]	10.2

Sequence	gcPBM binding intensity (ln)
TATGAACACAGACACACACACAAAAAAAAAAAAAAA [CACACA_site7037]	9.27
TTTTTTTATAAAAATGAACACACACCGATATATATA [CACACA_site9161]	9.63
CATATACACCAACACACACACACACCCACAAAAAAA [CACACA_site496]	10.2
AAAATTAAAAATAACACACACATATATATATTTATA [CACACA_site2776]	9.84
AAATTTGGTGAAGGATGTACTTTACCTAATACTTGT [XGTACX_site4825]	9.21
TATATTAAACCATGTAGTACCTTGAATAAATATTAT [XGTACX_site8254]	9.23
TAAAGAAATAAATACATACACACATATATATATATA [CACACA_site3363]	9.46
AAAAAAAACAGACACACACACATTCAATATAAAACA [CACACA_site41]	10.2
TATATATATATATACACACACACACCCATATATATA [CACACA_site2538]	10
AAAAACTATTGTAGGACACACAAAATTCCAATTTTA [CACACA_site1701]	9.41
TATAATATATATGTAACACACAAAAGTTATATACTT [CACACA_site2868]	9.37
ACACGCACATATATATAAATATATATATATATAAAT [CACACA_negctrl_site1781]	9.21
TACATATTTATATACACACACACACGGATATTTATA [CACACA_site7239]	10.3
TATAAATAGAGACACACACACATATAAATAAATATT [CACACA_site7854]	10.1
TTAATATAACTTTTTGCACACTTAATTTTTTTTTTT [CACACA_site3364]	9.44
GCAAAATAAAGAAGCACACAAAAATGAAATATATAT [CACACA_site3651]	9.59
TATAATAAATCAAATGCACACACACTAATAAAAAAA [CACACA_site7937]	10.1
AGTATACATATATATACACACATATATATATATATA [CACACA_site300]	9.42
TATATATATATATATATATATATATATATATATATT [CACACA_negctrl_site1440]	8.8
CATATATAAATATATACACACATACATACATACATA [CACACA_site5988]	9.67
AAAAAGAAAAAACTTACACACATATATACCCCCATG [CACACA_site4463]	10.2
TACATATATTATTGCACACATATAAAATACCCCCAA [CACACA_site3895]	9.82
TTACCATAAGTATGTGGTACACTTTAAATGAAGATA [XGTACX_site6972]	8.88

Sequence	gcPBM binding intensity (ln)
TACAGATATTATTGCACACATATAAAATACCCCCAA [CACACA_site6014]	9.89
TATATATAGAAACACACACACATATATATATATATA [CACACA_site773]	9.74
AAAAAAAGAAAAAAAACACACACAAATATAAATAAA [CACACA_site8309]	10
TTGTTCTAATATATTGCACACGTAAAAATATAGGTA [CACACA_site8195]	9.3
AATAAGAAAACAAATGCACACCATTTATATAGATTA [CACACA_site8261]	9.56
ATACTAACATTTTTTTGTACATATAACTATAAAATA [XGTACX_site1033]	9.16
CATACATACATACATACACACATACCTATATTTATA [CACACA_site6769]	9.79
TTACACATATATATAAATATATATAAATATATATAT [CACACA_negctrl_site150]	9.08
CTGTCTGCAGATATGGTGCATTTGTAAGATCTTACA [GTGCAC_site9870]	9.13
AAAAAAAAAAAACACACACACAAATACAAATGGTAA [CACACA_site1720]	10.1
ATATGACTGTTCATTTGTACGTATAATTATATACGT [XGTACX_site3372]	9.33
TCCTTTTCATCTTGTAGTACGGAAATGTAGCTCCAA [XGTACX_site8563]	9.09
AGATAAAATAAATACACACACATAAATACGTACAAA [CACACA_site4739]	10.2
ACAGAAAAAAGACACACACACATAATATACATACAT [CACACA_site6991]	10.2
ATATGTAGAATAAAAAAAAAAAAAAAAAAAAAAAAT [CACACA_negctrl_site621]	9.39
CATATATTATTATATGCACACATGAAAATATACAAA [CACACA_site2795]	9.49
AGCAGTCGACAGGACAGTACACAGTAGCCAGGAAAT [XGTACX_site4929]	9.32
TAAACACCCATACATACACACATACATACACCCATA [CACACA_site5125]	9.58
CGTATGTATATATATATACACACTTCTGTGATACGA [CACACA_site1949]	9.33
AGAAATACAAAATAAATATAAGAAACAAAATATTTA [CACACA_negctrl_site780]	9.42
CAAAAGGATAGGCACACACACACACCGATATATATA [CACACA_site8685]	10.2
GGAACTTATTTTTATACACACATATGTGCATATTAT [CACACA_site629]	9.68
TTTGTGATATTATATTGTACCCTATATTTATTATAA [XGTACX_site4240]	9.56

Sequence	gcPBM binding intensity (ln)
AAAATAAAATAAAACACAAAAAAATAAAACAAAATA [CACACA_negctrl_site16]	9.8
AAAAAAAAAAAAAAAACACACATACATACATACATA [CACACA_site6125]	9.61
AAAGAAATGAAATATACACACATACATATATACATA [CACACA_site9335]	9.81
TATACATAGAAACACACACACATAAATAAATATATA [CACACA_site1342]	10.1
TACATAAATACATACATACACACATATATATATATA [CACACA_site2105]	9.56
CATATACGCAAACACACACACATATATATATATATA [CACACA_site501]	10
TATAGAAGCATTCACACACACACATACATACACATA [CACACA_site1466]	10.2
TTCAAAATAAAAAATTCACACACATATATATATATA [CACACA_site8653]	9.33
AATATTTATTTTATATGTACATAATTTATTTTTAAT [XGTACX_site776]	9.26
TATATATACATATACACACACACACCCATATATATA [CACACA_site2246]	10.2
AACTTGTATATATACACACACACACTGTCTTTTTTT [CACACA_site1963]	10.2
GTAATTTTATATGGTTGTACATATATATATATATAT [XGTACX_site6659]	9.32
ACATATAAAATGTATACACACAAATATTACAGAGAT [CACACA_site4920]	9.8
AACACAGATAAATTAACACACACACCCATATATATA [CACACA_site9310]	10.1
AACACAAATAAGTATTTGGATTATATTACATTTATA [CACACA_negctrl_site465]	9.18
TATATATATATATACACACACACACCGATATATATA [CACACA_site8813]	10.2
TTAATACATTAAATATGTACTTATATATCTCAACTA [XGTACX_site3997]	9.11
GACATAAAATTCAAAGTGCATAAATAAAATAAACCC	9.49
ATTATGAAATATCGTGCACACACGAATAATATAAGA [CACACA_site1294]	9.42
ATTAGTTTTATATATAGTACATATAATTTTGAAGGT [XGTACX_site7445]	9.2
CAAAAAAAATTATACACACACACACCCATATATATA [CACACA_site1044]	10.2
